From PubChem BioAssay
LANA-H2B inh: blockers of LANA interaction with H2A/H2B – biochemical, FP readout, HTS, primary screen; Protein LANA1 (Human herpesvirus 8 type P (isolate GK18)), Q9QR71; cell-free LANA-H2A/H2B peptide, fluorescence polarization; inhibition, % (concentration not given with the values); 320,000 tested, 0.6% active; AID 2629, 2010; in the data active = inhibition mostly above about 10%, no sharp cut-off; inactive = mostly below about 6.7%
RTF Ca sens inh: cardiac RTF calcium sensitivity inhibitors, primary screen, biochemical, IANBD-TnC fluorescence, EC70 calcium. Troponin I, cardiac muscle (Homo sapiens) + Troponin T, cardiac muscle (Homo sapiens) + …. IANBD-labeled cardiac RTF, Ca2+ fluorescence. inhibition, % at 7.15 µM. 340,000 tested, 0.12% active. AID 493244, 2011;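 active = inhibition above the mean inhibition of all tested compounds plus 3 SD, cut at about 17% in these data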;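 note: assay run at fixed EC70 calcium of 1.6 mM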
C-LANA FP: inhibitors of KSHV C-LANA binding to DNA, primary screen, biochemical, fluorescence polarization, FAM-LBS DNA, MBP-C-LANA, single point; Kaposi's sarcoma herpesvirus LANA C-terminal domain (residues 932-1162) DNA binding; inhibition, % at 9 µM; 340,000 tested, 0.078% active;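 active = highest replicate inhibition at or above 60% at 9 µM, even if other replicates fall short; inactive = all replicates below 60% inhibition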;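 note: 0% = neutral control wells and 100% = 4 µM acridine orange control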
Keap1-Nrf2 PPI: Keap1-Nrf2 protein-protein interaction inhibitors, primary screen, biochemical, fluorescence polarization, single point. Kelch-like ECH-associated protein 1 (Homo sapiens), Q14145. Keap1 Kelch-Nrf2 peptide fluorescence polarization, 1536-well. inhibition, % at 9.4 µM. 340,000 tested, 0.15% active. AID 504523, 2011; in the data active = inhibition above about 12%;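 note: human Keap1 Kelch domain with fluorescein labeled Nrf2 9mer peptide probe; 0% = neutral control wells and 100% = peptide positive control; higher means more block of Keap1 binding to Nrf2 peptide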
E coli Lon inh: inhibitors of E. coli Lon protease, primary screen, biochemical, fluorescence polarization; P0A9M0; purified E. coli Lon protease; inhibition, % at 7.94 µM; 360,000 tested, 0.42% active; in the data active = inhibition above about 13%, passing the limit was not always enough;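 note: 0% = enzyme with probe and DMSO and 100% = no enzyme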
cardiac RTF act: cardiac RTF calcium sensitivity activators, primary screen, biochemical, IANBD-TnC fluorescence, EC20 calcium | Troponin I, cardiac muscle (Homo sapiens) + Troponin T, cardiac muscle (Homo sapiens) + … | IANBD-labeled TnC RTF fluorescence at EC20 calcium; 0% EC20 calcium, 100% full calcium | activation, % at 7.2 µM | 340,000 tested, 0.24% active;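 active = activation above the mean over all tested compounds plus 3 SD, cut at about 30% in these data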;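 note: rise in fluorescence read as greater calcium sensitivity of cardiac thin filaments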
The depositor's hits bear a star; i = inactive; · = not tested or not shown; + = active, no number. Most compounds without a hit are left out; they make up all but 1.3% or so of the library.

SMILES	LANA-H2B inh	RTF Ca sens inh	C-LANA FP	Keap1-Nrf2 PPI	E coli Lon inh	cardiac RTF act
CCNC(=S)N/N=C/c1sc(N2CCCCC2)nc1-c1cccs1	0	-19	7	-2	-24	33*
CC(C)c1ccc(S(=O)(=O)N2CCN(C(=O)n3ccnc3)CC2)cc1	-2	-3	-2	-3	-2	-5
Cc1cc([N+](=O)[O-])cc2c1NC(=O)C2(O)N1CCOCC1 (stereo unspecified)	58*	-18	0	-6	1	-1
COc1ccc(N2CCN(C(=O)C3CC(=O)N(c4ccc(C)cc4)C3)CC2)cc1 (stereo unspecified)	-2	·	2	5	4	·
COc1cccc(CNC(=O)C2CCCN(c3nc4ccccc4o3)C2)c1 (stereo unspecified)	14*	-12	0	1	-8	18
CCOc1cccc(C(=O)NC(=S)Nc2cccnc2)c1	3	3	1	-3	2	1
Cc1ccc(C)c(NC(=O)CN(C)C(=O)c2cc3c(s2)CCCCC3)c1	1	-6	-1	-5	10	-7
O=C(CNC(=O)c1ccc(Br)cc1)NCc1cccnc1	1	-7	-1	-2	-2	1
CC(=O)C1=C(C)NC(SCC(=O)c2ccc(Cl)cc2)=C(C#N)C1CC(C)C (stereo unspecified)	7	-1	-2	-2	-3	0
CCN(CC)c1ccc(C=C2SC(=S)NC2=O)cc1	·	-380	-26	-26	i	241*
COc1cc(C2NC(=O)NC3=C2C(=O)OC3)cc(OC)c1OC (stereo unspecified)	15	-8	3	0	5	5
COc1ccccc1NCC(=O)n1nc(C)cc1C	·	-5	0	4	-4	2
Cc1ccc(C)c(NC(=O)CSc2cccc3cccnc23)c1	17*	-3	2	-3	-1	-3
Cc1ccc(C2(c3ccccc3)NC(=O)N(CC(=O)N(C)C3CCS(=O)(=O)C3)C2=O)cc1C (stereo unspecified)	16*	1	-1	5	-8	-7
COc1ccc(CNC(=O)C(C#N)c2nc3ccccc3nc2N2CCCC2)cc1 (stereo unspecified)	0	-405	18	5	-35	51*
CC(=O)Nc1ccccc1-c1cccc2nccn12	·	·	·	·	6	·
Cc1ccccc1-c1cc2nc(NCc3ccccc3)n(C)c(=O)c2s1	·	·	·	·	-1	·
O=C(CSc1nnc(-c2cccnc2)n1-c1ccccc1)Nc1ccccc1	15*	1	1	1	-7	4
O=C(NCc1cccnc1)c1cc2ccccc2oc1=O	0	-1	0	-3	-8	-5
CCN(CC)S(=O)(=O)c1ccc(N2CCOCC2)c(NC(=O)COc2ccc(OC)cc2)c1	+	1	0	-5	-10	-5
OCCCc1nc2n(n1)C(c1cccs1)C=C(c1ccc(Br)cc1)N2 (stereo unspecified)	102*	·	·	·	·	·
Cc1nn(-c2ccccc2)c(Cl)c1C(=O)NCC1CCCO1 (stereo unspecified)	24*	3	1	-1	0	-1
O=C(O)c1nn(CCOc2ccc(Br)cc2)c(=O)c2ccccc12	13*	-10	-1	2	-3	-3
O=C(CNC(=O)C1CCCCC1)OCn1nnc2ccccc2c1=O	15*	-2	0	3	-6	-2
O/C(=C\c1nc2ccccc2[nH]1)c1cccs1	3	-18	1	-5	12	17
SMILES	LANA-H2B inh	RTF Ca sens inh	C-LANA FP	Keap1-Nrf2 PPI	E coli Lon inh	cardiac RTF act
C=CCn1c(SCC(=O)N(C)C2CCS(=O)(=O)C2)nnc1-c1ccccc1 (stereo unspecified)	0	-7	0	2	2	-5
O=C(NC1CCC(O)CC1)c1ccc(NS(=O)(=O)c2cccc([N+](=O)[O-])c2)cc1 (stereo unspecified)	24*	-6	3	7	1	0
Cc1onc(-c2ccccc2)c1C(=O)Nc1nnc(C(C)(C)C)s1	10*	2	0	5	7	-1
COc1ccc(C(=O)CN2C(=O)NC(C)(c3ccccc3)C2=O)cc1OC (stereo unspecified)	1	-1	-2	-6	-3	3
Cc1ccc(S(=O)(=O)n2nccc2-c2c(-c3ccc(Cl)cc3)noc2C)cc1	17*	·	0	-3	-2	·
CC(C)CN(C#N)c1nc(N2CCOCC2)nc(N2CCOCC2)n1	0	-1	0	-1	-2	-3
Cc1ccc(CC(=O)Nc2ccc(C(=O)N3CCCCC3)cc2)cc1	-1	1	0	-1	-5	0
O=c1c(/C=N/Nc2ccccc2)c(Sc2nnnn2-c2ccccc2)nc2ccccn12	·	-60	2	0	-130	32*
Cc1ccc(NC(=O)CN2C(=O)NC3(CCCCC3C)C2=O)cc1S(=O)(=O)N1CCCCC1 (stereo unspecified)	55*	0	-1	1	-2	6
COc1cc(S(=O)(=O)Nc2cccnc2)ccc1Cl	-3	-8	-3	-11	-1	3
O=C(CCS(=O)(=O)c1ccccc1)NCc1ccccc1	37*	2	1	3	3	2
CC(C)[C@H](NC(=O)c1c(F)cccc1F)C(=O)OCC(=O)NC(=O)NC1CCCC1	14*	5	0	-4	-5	-1
CC(=O)c1ccc(CCCCCCCCCC(=O)O)s1	2.8*	9	-2	-3	-6	0
O=C(c1cc(Br)ccc1Cl)N1CCCC1	11*	-10	-1	-4	3	5
CNc1ccc(C(=O)OCC(=O)NC(=O)NC2CCCC2)cc1[N+](=O)[O-]	-2	2	-1	4	2	1
CCN(CC)CCN(C(=O)c1ccc(S(=O)(=O)N(C)C2CCCCC2)cc1)c1nc2ccc(OC)cc2s1	108*	-3	0	1	-1	1
CC(=O)c1ccccc1N(C(=O)c1ccco1)C(C(=O)NC1CCCC1)c1ccc(C)cc1 (stereo unspecified)	-2	-2	0	-9	1	1
O=C(CC[C@H]1O[C@@H](n2cnc3c(NC(=O)c4ccccc4)ncnc32)[C@H](O)[C@@H]1O)NCCCN1CCOCC1	·	·	·	·	-3	·
CCOc1ccc(S(=O)(=O)N(CC)CC(=O)NC2CCS(=O)(=O)C2)cc1 (stereo unspecified)	2	-2	1	-3	-16	-9
